# In PubChem BioAssay AID1508600 (Functional Genomics Laboratory (NCATS/FGL), 2020):
# Out of some 53,000 sequences screened, about 3,700 (7%) were called active. Many of the other results were omitted from the sample, so actives are more common in it than they were. Values without a mark were called inactive.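 The calls were made as follows: active = gene knockdowns whose robust z-score for IL-1 alpha signal is at least 2 or at most -2, so actives lie on both sides; inactive = the rest.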
# Assay: Components of the Cytosolic LPS Sensing Pathway: Gene Identification via Genome-wide siRNA Screen;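 also: robust z of the log signal after scaling to non-targeting control siRNA wells of the plate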
# Details: RAW264.7 macrophages, IL-1a HTRF, actives lie on both sides, screened at 100 nM (by protocol), cells primed 5 h with Pam3CSK4 first
# Outline: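 Cells (RAW264.7, 1×10^4 per well) were transfected with siRNA at 100 nM and cultured 48h at 37 degrees C. Pam3CSK4 was added for 5 hours; LipidA transfection followed for 24 hour. IL-1a was then measured by HTRF.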
row,Sequence,z-score
1,GCUGGGUGAUAAACAAUGUTT against Rhbg,3.42 (active)
2,CCUGCACUACUGGAUUGGATT against Vill,0.265
3,GGGAGUUAUGUUGGUAUCATT against 1700029F12Rik,-1.38
4,CCAAGAGUUGUCAAUAUAATT against Crisp3,0.768
5,GGAAGAUGACAGUGCUGUATT against Utp25,-0.868
6,GGUCAUUCUAAUGACAAUCTT against Atg14,-0.014
7,GGUUCUGACAGACAAAAUUTT against Luc7l3,-0.379
8,GGGAGACUGUGAAGCUUUATT against Elk4,3.22 (active)
9,GGUGACCUACAAGAUUUGUTT against Csdc2,-0.801
10,GGCAGGUUUGGUAACCAGATT against Fut1,0.559
11,GGAUGAAACGGGUGCCUAUTT against Kctd5,3.33 (active)
12,GGUGUCUGAGUAAUUCUGGTT against Zscan5b,-1.55
13,GCCAUGUGUAUGGUAGUCUTT against Olfr1247,-1.22
14,GGGAUACCAUCUUUAUGGCTT against Vwa3b,-0.041
15,GCCGAGUUUACUUGUUUGATT against Exd1,0.554
16,CCAAAAAAGUUAGUUGUGGTT against Phf6,1.23
17,GGCCUUAUCGGCAGAUAUUTT against Tmem44,-1.24
18,GCAUUGACAAGAUAUCUAATT against Abhd17c,1.74
19,GCUGGAAUACGUUGAUAUATT against Kcnab3,3.68 (active)
20,ACUCAGUCAUUAAAGAGUGTT against G430095P16Rik,0.447
21,GGCUUGAUGGGCUUUUUGCTT against Ndufb8,0.285
22,GGUAUCCUGAUUGUUGAGUTT against Fam228a,1.18
23,GGUCCGAUAUCUGAGUCUCTT against Hic1,0.471
24,GGAUGUUUGCUCUUGAGCGTT against Isoc1,-2.17 (active)
25,GUCCCACACUGAUAAGAUUTT against Lcorl,-0.602
26,GCACUCAAGGUUUUACUGUTT against Satb1,-0.356
27,GGACAACUUCCUAGGGCUCTT against Esyt3,0.248
28,GGAACUGAUCUGGAAGAAUTT against Sord,-0.392
29,GGUGAUGGGCAAGGUGUUCTT against Syvn1,0.25
30,GGCUUUUGAGAAUUCAUUCTT against Kcna5,2.75 (active)
